# In ChEMBL document CHEMBL1157539, “Thousands of chemical starting points for antimalarial lead identification” (Nature, 2010):
# Legend:
# Type in all cases: functional
# [1] = test system: Plasmodium falciparum; experiment: GSK_TCMDC: Inhibition of Plasmodium falciparum 3D7 in whole red blood cells, using parasite LDH activity as an index of growth. Test compounds present at 2uM
# [2] = test system: Plasmodium falciparum; experiment: GSK_TCMDC: Inhibition of Plasmodium falciparum Dd2 in whole red blood cells, using parasite LDH activity as an index of growth. Test compounds present at 2uM
# [3] = test system: HepG2; experiment: GSK_TCMDC: Percent inhibition of human HepG2 cell line. Test compounds present at 10uM.
compound,measurement,setting,value
Cl.Nc1c2c(nc3ccc(NC(=O)Cc4ccccc4)cc13)CCCC2,Inhibition,[1],100%
same,Inhibition,[2],0%
same,Inhibition,[3],9%
Cn1nc2ccc3ccccc3c2nc1=N.I,Inhibition,[1],91%
same,Inhibition,[2],85%
same,Inhibition,[3],100%
N#Cc1c(N)nc(SCC(=O)Nc2cc(C(F)(F)F)ccc2Cl)c(C#N)c1-c1cccs1,Inhibition,[1],90%
same,Inhibition,[2],96%
same,Inhibition,[3],23%
Cc1cc(O)c2c3c1C(=O)C=C1C3c3c(c(O)cc(O)c3C(=O)C1(C)C)C2=O (configuration not stated),Inhibition,[1],98%
same,Inhibition,[2],46%
same,Inhibition,[3],45%
CCN(CC)CCN(CCCc1ccc(-c2ccc(C(F)(F)F)cc2)cc1)C(=O)Cn1c(CCc2cccc(F)c2F)nc(=O)c2c1CCC2.O=C(O)C(O)C(O)C(=O)O,Inhibition,[1],92%
same,Inhibition,[2],27%
same,Inhibition,[3],38%
CCCNc1ccc2nccc(CCN3CCC(NCc4ccc5c(c4)NC(=O)CS5)CC3)c2n1.Cl,Inhibition,[1],94%
same,Inhibition,[2],17%
same,Inhibition,[3],0%
COc1ccc(CNCc2ccc(-c3ccc(CNCCc4ccccc4)cn3)cc2)cn1.O=C(O)C(F)(F)F,Inhibition,[1],97%
same,Inhibition,[2],44%
same,Inhibition,[3],16%
COc1cc(C(=O)Nc2ccc(-c3nc4ccccc4[nH]3)cc2)cc(OC)c1OC,Inhibition,[1],99%
same,Inhibition,[2],33%
same,Inhibition,[3],13%
COc1ccc(-c2nc3cccnc3n2CC(=O)Nc2cc(Cl)c(Cl)cc2Cl)c(OC)c1,Inhibition,[1],100%
same,Inhibition,[2],17%
same,Inhibition,[3],99%
COc1ccc(-c2cccc(NC(=O)c3ccc(C#N)cc3)c2)cc1CN(C)CCN(C)C.O=C(O)C(F)(F)F,Inhibition,[1],90%
same,Inhibition,[2],18%
same,Inhibition,[3],14%
CN(C)CCOc1cccc(NC(=O)Nc2ccc(-c3ccccc3)cc2)c1.O=C(O)C(F)(F)F,Inhibition,[1],90%
same,Inhibition,[2],16%
same,Inhibition,[3],11%
COc1ccc2nc(C)cc(N/N=C/c3ccc([N+](=O)[O-])cc3)c2c1,Inhibition,[1],100%
same,Inhibition,[2],70%
same,Inhibition,[3],0%
O=S(=O)(NC1=NCCC1)c1cccc(Nc2nc(C(F)(F)F)nc3ccccc23)c1,Inhibition,[1],83%
same,Inhibition,[2],8%
same,Inhibition,[3],6%
CC(C)(C)c1ccc(NC(=O)c2ccc(CN3CCCN(Cc4cccc(Cl)c4)CC3)cc2)cc1.O=C(O)C(F)(F)F,Inhibition,[1],96%
same,Inhibition,[2],7%
same,Inhibition,[3],43%
CCn1c(SC)nnc1C1CCCN(CC(=O)Nc2nc3ccc(OC)cc3s2)C1 (configuration not stated),Inhibition,[1],97%
same,Inhibition,[2],81%
same,Inhibition,[3],0%
Cc1nc(N)nc(N)c1CCCOc1ccccc1Cl,Inhibition,[1],98%
same,Inhibition,[2],5%
same,Inhibition,[3],40%
CC[C@@]1(O)C(=O)OCc2c1cc1n(c2=O)Cc2c-1nc1cc3c(cc1c2CN1CCN(C)CC1)OCCO3.Cl,Inhibition,[1],98%
same,Inhibition,[2],97%
same,Inhibition,[3],79%
NCCCNc1ccnc2cc(Cl)ccc12,Inhibition,[1],100%
same,Inhibition,[2],25%
same,Inhibition,[3],14%
COc1ccc2ccccc2c1CCCCN1CCN(CC(c2ccc(F)cc2)N2CCC2)CC1.O=C(O)C(F)(F)F (configuration not stated),Inhibition,[1],98%
same,Inhibition,[2],51%
same,Inhibition,[3],51%
Cc1nc(NCCCn2ccnc2)cc(-c2cncc(-c3ccc(OC(F)(F)F)cc3)c2)n1,Inhibition,[1],99%
same,Inhibition,[2],11%
same,Inhibition,[3],2%
CC(C)(CNCc1ccccc1)c1nc(-c2ccc(Cl)c(O)c2)c(-c2ccncc2)[nH]1.Cl,Inhibition,[1],100%
same,Inhibition,[2],99%
same,Inhibition,[3],77%
O=C(Nc1cccc(-c2ccc(NCCCN3CCCC3)nc2)c1)c1ccccc1,Inhibition,[1],100%
same,Inhibition,[2],21%
same,Inhibition,[3],22%
CCNc1cc(C(=O)N[C@@H](Cc2ccccc2)[C@H](O)CNC(C)(C)CC(C)(C)C)c(F)c(N2CCCCS2(=O)=O)c1,Inhibition,[1],94%
same,Inhibition,[2],63%
same,Inhibition,[3],8%
Cc1cc(=NN=Cc2ccc(Cl)cc2)c2ccccc2[nH]1,Inhibition,[1],100%
same,Inhibition,[2],87%
same,Inhibition,[3],5%
COc1ccc(CSC2CCCCC23NC(=S)NC3=S)cc1 (configuration not stated),Inhibition,[1],97%
same,Inhibition,[2],0%
same,Inhibition,[3],0%
COc1cc(Cc2cnc(N)nc2N)cc(OC(C)C)c1OC,Inhibition,[1],91%
same,Inhibition,[2],15%
same,Inhibition,[3],10%
O=C(CCNc1ccnc(NCCc2ccc(F)cc2)n1)Nc1ccccc1.O=C(O)C(F)(F)F,Inhibition,[1],95%
same,Inhibition,[2],10%
same,Inhibition,[3],9%
CC(Cc1ccc(OCC(=O)NCC2CCN(CCc3cccc(Cl)c3)CC2)cc1)NCCc1cccc(Cl)c1.Cl (configuration not stated),Inhibition,[1],96%
same,Inhibition,[2],85%
same,Inhibition,[3],100%
CCCc1cc(Cc2cnc(N)nc2N)ccc1OCCCCCC(=O)O.Cl,Inhibition,[1],97%
same,Inhibition,[2],0%
same,Inhibition,[3],3%
